An excerpt weighted towards active compounds, which were near 1.6% of everything screened.
PERK inh: inhibitors of human PERK kinase; Q9NZJ5; AID 1416; CHO PERK-DD fusion, SEAP luminescence translation reporter; hit rate 0.17% among 220,000; inhibition, % at 5.6 µM;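 active = inhibition above the mean inhibition of all tested compounds plus 3 SD, set separately per screening campaign, cut at about 2.9% in these data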;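 note: PERK kinase domain activated by AP20187 dimerizer at 100 nM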
PABP polyA inh: blocks human PABP binding to poly(A) RNA; fluorescence polarization; calls only at 35 µM; hit rate 1% among 290,000; AID 2014;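 note: calls also rest on retests at 20 µM and on dose response follow-up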
eIF4E 4G PPI: blocks eIF4E binding to eIF4G. inhibition, % at 21.7 µM. hit rate 0.37% among 220,000. TR-FRET eIF4E-eIF4GI(517-606) binding, 2 h. P63073+Q04637;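 active = inhibition above about 30%, limit read from the data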
PABP1 MLLE inh: inhibitors of microRNA-mediated deadenylation, human PABP1 MLLE binding. inhibition, % at 20 µM. P11940. GST-MLLE / FITC-PAM2 fluorescence polarization. hit rate 0.36% among 360,000; in the data active = inhibition above about 35%, passing the limit was not always enough
eIF4H inh: inhibitors of RNA binding by human eIF4H; Q15056; eIF4H fluorescence polarization binding assay; inhibition, % at 35 µM; hit rate 0.94% among 290,000; AID 2012;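 note: calls also rest on retests at 20 µM and on dose response follow-up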
A number is an active result; - = inactive; ? = inconclusive; . = no result shown; + = active, no number. Unless noted, the rule behind the calls is not given here.

SMILES	PERK inh	PABP polyA inh	eIF4E 4G PPI	PABP1 MLLE inh	eIF4H inh
CC12CC3(C)CC(C)(C1)CC(C(=O)NC(=S)N1CCCC1)(C2)C3	-	-	32	-	-
O=C(OCC(=O)N1CCN(C(=O)c2ccco2)CC1)c1cc(-c2ccco2)nc2ccccc12	-	+	-	-	85
CCOc1cc2c(C#N)c(N3CCCCC3)nc(N)c2c(N)n1	-	-	-	-	-
COc1ccc(CCCC(=O)N/N=C/c2ccccc2OC)cc1	-	+	-	-	+
CCC1CCCCN1C(=S)NC(=O)c1cccc([N+](=O)[O-])c1 (centres undefined)	.	-	.	42	-
NC(=O)c1sc2nc(-c3ccco3)ccc2c1N	-	+	-	-	91.9
CCn1c(C)c(CS(=O)(=O)c2ccccc2)[nH]c1=O	-	-	-	38.3	-
CC1CC1C(=O)OCC(=O)Nc1cccc([N+](=O)[O-])c1 (centres undefined)	-	+	-	-	?
COc1cc2c(c(NC(C)=O)c1)N(C(C)=O)CCC2	.	.	.	-	.
CCCCN1C2=C(C(=O)CCC2)C(c2ccc(Cl)c(Cl)c2)C2=C1c1ccccc1C2=O (centres undefined)	-	+	-	-	90
O=C(O)c1ccc(-n2c(-c3cc(-c4ccco4)[nH]n3)n[nH]c2=S)cc1	-	+	-	-	86.9
Cc1cccc(NC(=O)CN2C(=O)N/C(=C/c3ccc(C)o3)C2=O)c1	-	-	-	-	-
Oc1c(Cl)cc(Cl)cc1Sc1cc(Cl)cc(Cl)c1O	-	+	-	.	74.1
O=C(O)CCN1C(=O)/C(=C/c2cn(-c3ccccc3)nc2-c2cccs2)SC1=S	-	-	30	-	-
COc1ccc(/C=C2\SC(=S)N(CCC(=O)Nc3ccccc3C(=O)O)C2=O)cc1	.	-	.	-	-
CC(C(N)=O)N1C(=O)NC2(CCCc3ccccc32)C1=O (centres undefined)	.	-	.	-	-
CN1C(=O)S/C(=C/c2cccn2-c2cccc(C(=O)O)c2)C1=O	-	-	-	-	-
COc1ccc(/C=C2\Sc3ccc(C(=O)NCCN4CCCCCC4)cc3N(C)C2=O)cc1	.	-	.	-	-
Cc1sc2ncnc(SCC#N)c2c1C	-	-	-	-	37
CCOC(=O)N1CCN(Cc2nc(N)nc(Nc3ccc(C)cc3C)n2)CC1	-	-	-	-	-
CCCCC(=O)N(C)c1c(CC)nc2c(OCC(N)=O)cccn12	.	.	.	-	.
Cc1cc(C(=O)CSc2nc3ccccc3[nH]2)c(C)n1Cc1ccco1	-	+	-	-	87.3
Cc1sc(NC(=O)Cn2nc(C(F)(F)F)cc2C)c(C(=O)OC(C)C)c1C	-	-	31.0	-	-
Cc1ccc(C(=O)O)cc1NS(=O)(=O)c1ccc2c(c1)oc(=O)n2C	.	+	.	-	-
CC1=C(C(=O)Nc2cc(C(=O)N3CCN(c4ccc(Cl)cc4)CC3)ccc2C)SCCO1	.	.	.	-	.
SMILES	PERK inh	PABP polyA inh	eIF4E 4G PPI	PABP1 MLLE inh	eIF4H inh
Cc1ccc(-n2ncc3c(SCC(=O)NNC(=O)C(C)C)ncnc32)cc1	.	-	.	-	-
O=S1(=O)CC(N2CCN(CCO)CC2)CN1CCc1ccccc1 (centres undefined)	.	.	.	-	.
CCN(CC)Cc1c(O)ccc2c1O/C(=C\C=C\c1ccccc1)C2=O	-	?	-	-	?
CCCCN(C)C(=O)Cn1c(=O)oc2cc(S(=O)(=O)N3CC(C)CC(C)C3)ccc21 (centres undefined)	-	-	-	-	-
CC(C)c1nnc(SCC(=O)NC2CCCC2)n1C	.	-	.	-	-
CCOC(=O)[C@H]1[C@H]2COc3ccc(OC)cc3[C@@H]2N2C(=O)CN(Cc3ccc(OC)cc3)C(=O)[C@@]12C	.	.	.	-	.
CC(Cc1cccnc1)NC(=O)c1cc(COc2ccc(F)cc2Cl)on1 (centres undefined)	.	-	.	-	-
Cn1c(=O)[nH]c2c(Cl)nccc21	-	-	-	-	-
NCCCCc1cn(CC(=O)N2CCNCC2)nn1	-	+	-	-	-
CSc1ccc(CN(C)C(=O)c2cccc(S(=O)(=O)NCc3ccccc3)c2)cc1	.	+	.	-	-
CCS(=O)(=O)CCn1c([N+](=O)[O-])cnc1C	-	-	-	-	-
CCCN1CCCc2cc(CN)ccc21	-	+	-	45.1	58.1
CN(C)S(=O)(=O)c1cccc(NC(=S)N/N=C/c2ccc(O)c(O)c2O)c1	-	+	42.4	-	56.8
COC(=O)N1C(=O)[C@](Cc2ccccc2)(c2ccccc2)N1C(=O)OC	.	-	.	-	-
CCN(CC)S(=O)(=O)c1cccc(-c2nnc(SCC(=O)c3cc(C)n(C)c3C)o2)c1	-	+	-	-	-
O=C(O)c1ccc(Nc2nc(-c3cc4ccccc4oc3=O)cs2)cc1O	-	-	-	-	51
COc1ccc(Cc2nnc(NC(=O)C3CCCO3)s2)cc1OC (centres undefined)	-	-	-	45	-
CN(CCC(=O)c1ccccc1)CCC(=O)c1ccccc1	.	-	.	43.9	-
CCOC(=O)Cn1nc(C)c(NC(=O)COc2ccc(OC)cc2)c1C	-	-	-	-	-
COC(=O)C[C@H]1C[C@@H]2c3cc(NC(=O)NC4CCCC4)ccc3O[C@@H]2[C@@H](CO)O1	.	.	.	-	.
CC(=O)NNC(=O)CN1C(=O)/C(=C/c2ccccc2)SC1=S	-	-	-	50	-
CC1CCCC(C)N1C(=O)COC(=O)CSc1ccc([N+](=O)[O-])cc1 (centres undefined)	.	.	.	-	.
Nc1nc2ccc(S(=O)(=O)N3CCCCC3)cc2s1	-	-	-	42.1	-
CCN1C(=O)CC(N2CCOCC2)C1=O (centres undefined)	3.0	-	-	-	-
O=C(CN(C(=O)CCC(=O)Nc1nccs1)c1ccc(F)cc1)NCCc1ccccc1	.	-	.	-	-
SMILES	PERK inh	PABP polyA inh	eIF4E 4G PPI	PABP1 MLLE inh	eIF4H inh
O=C1NC(=S)S/C1=C\C=C\c1ccc([N+](=O)[O-])o1	-	+	-	-	95
Cc1ccc(CCN2CC(C(=O)NC(C)C)CC2=O)cc1 (centres undefined)	.	-	.	-	-
COc1ccc(NS(=O)(=O)c2ccc(N3CCCC3)c(NC(=S)Nc3ccc(SC(F)F)cc3)c2)cc1	-	-	-	40.3	-
O/N=C/c1ccc2ccccc2n1	-	-	-	-	-
CC1=C(CC(=O)c2ccc(Cl)cc2)C(=O)c2ccccc2C1=O	2.9	-	-	-	-
Cc1ccc(CSCCNS(=O)(=O)c2ccccc2)cc1	-	+	-	-	50.2
COc1cc(N=c2ssnc2Cl)cc(OC)c1	-	-	63.1	-	-
Cn1c(-c2ccc([N+](=O)[O-])cc2)nc2ccccc21	-	-	-	-	-
On1c2c(c3c4nonc4ccc31)CCCC2	-	+	-	.	77.1
CCCc1ccc(C(O)c2ncc(-c3cccc(C)c3)[nH]2)cc1 (centres undefined)	.	.	.	-	.
Cc1ccc(S(=O)(=O)CCSc2cccc(C(=O)O)c2)cc1	.	-	.	44.0	-
CC(CCN1CCN(CCO)CC1)c1ccccc1 (centres undefined)	.	-	.	-	-
Cc1nc2c([nH]1)C1(CCN(Cc3ccccc3)CC1)C(C#N)=C(N)O2	-	+	-	-	45.0
CC(=O)n1c2ccccc2c2nc3ccccc3nc21	.	-	.	-	-
